High-throughput results: PubChem, The Scripps Research Institute Molecular Screening Center
DAX1 inh-1 – blocks DAX1 repression of SF-1 activated StAR promoter | HEK293T StAR-luciferase reporter, SF-1/DAX-1 repression relief | 370,000 tested, 1.1% active | inhibition, % at 6.8 µM;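 active = inhibition above the mean over all tested compounds plus 3 SD, cut at about 3.6% in these data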;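 also: higher inhibition means more luminescence from relief of DAX-1 repression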
ssDAF12 agonist – activators of S. stercoralis DAF-12 nuclear receptor. 370,000 tested, 1% active. activation, % at 6.8 µM. HEK293 ssDAF-12/GRIP1 lit1-tk-luc reporter, luminescence; % of 3 µM dafachronic acid response;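 active = activation above the mean over all tested compounds plus 3 SD, cut at about 0.9% in these data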
DAX1 inh-2 – inhibits human nuclear receptor DAX1; inhibition, % at 6.75 µM; HEK293 Gal4-DAX1 luciferase reporter, luminescence; P51843; AID 504766; 340,000 tested, 0.99% active;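 active = inhibition above the mean over all tested compounds plus 3 SD, cut at about 4.2% in these data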;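 also: inhibition shows as a rise in luminescence from relieved DAX1 repression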
hcDAF-12 act – activators of H. contortus DAF-12 nuclear receptor | HEK293 hcDAF-12 lit1-tk-luc reporter, luminescence; 0% DMSO, 100% Δ7-dafachronic acid | activation, % at 6.8 µM | 370,000 tested, 1.4% active;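 active = activation above the mean of all tested compounds plus 3 SD, cut at about 5.5% in these data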
AHR act – human AHR activation; AHR-responsive luciferase reporter cells, luminescence; activation, % at 5 µM; 320,000 tested, 2.5% active; AID 2796; in the data active = activation above about 47%
hgDAF-12 ag – activates the H. glycines DAF-12 receptor ligand-binding domain | HEK293 GAL4-hgDAF12 UAS-luciferase reporter, agonist luminescence; normalized to butyrate control | 370,000 tested, 1.8% active | AID 687014 | activation, % at 6.8 µM;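 active = activation above a cutoff set at the mean of all screened compounds plus 3 SD, cut at about 10% in these data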
DAX1 conf – NR0B1 (human) inhibition, confirmation | shares compounds with DAX1 inh-1 | 2,400 tested, 87% active | inhibition, % at 6.8 µM | HEK293T StAR-promoter luciferase reporter, SF-1/DAX-1 repression;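 active = inhibition above the average of every tested compound plus 3 SD, cut at about 3.8% in these data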;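 also: active compounds raise luminescence by relieving repression of the StAR reporter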
Target sequence (P51843 whole entry, looked up): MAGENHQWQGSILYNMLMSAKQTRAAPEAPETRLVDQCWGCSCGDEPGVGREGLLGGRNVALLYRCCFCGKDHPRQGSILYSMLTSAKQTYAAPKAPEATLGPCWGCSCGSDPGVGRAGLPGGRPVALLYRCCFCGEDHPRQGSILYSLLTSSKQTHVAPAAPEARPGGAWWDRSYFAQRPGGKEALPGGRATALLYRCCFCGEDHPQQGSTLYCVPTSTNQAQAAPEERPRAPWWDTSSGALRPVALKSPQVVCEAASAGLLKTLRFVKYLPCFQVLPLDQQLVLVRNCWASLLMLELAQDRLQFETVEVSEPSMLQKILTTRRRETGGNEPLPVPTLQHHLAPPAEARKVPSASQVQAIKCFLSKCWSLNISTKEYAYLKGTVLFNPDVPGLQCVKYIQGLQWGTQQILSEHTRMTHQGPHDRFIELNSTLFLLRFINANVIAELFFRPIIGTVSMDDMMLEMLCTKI
SF1 AF2mut Luc – nonselective inhibitor or artifact in SF-1 mutant DAX1 counter-screen; 2,400 tested, 78% active; HEK293 StAR-luciferase, SF-1 AF2 mutant, luminescence; inhibition, % at 6.8 µM; shares compounds with DAX1 inh-1;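 active = inhibition above the mean of all tested compounds plus 3 SD, cut at about 3% in these data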
Each line names hits and unclear results; the compound was inactive in the other large screens (follow-up assays come after a bar, where shown). A selection: hits, their analogues and other compounds. The true share with any hit is near 5.7%.

COC(=O)C1CCC(=O)N1C(c1ccc(OC)cc1)c1cc(OC)c(OC)c(OC)c1 (centres undefined)	DAX1 inh-1 6.2 (no result: AHR act) | DAX1 conf 19.5 | SF1 AF2mut Luc inactive
C=CC[C@@H](Cc1ccc(F)cc1)C(=O)OC[C@H]1CCCN1C(=O)[C@@H](CC=C)CC(=O)N[C@H](CO)Cc1ccccc1	none
Cc1ccc(-c2nc3ccc(Cl)cn3c2CC2CCCCC2)cc1	DAX1 inh-1 4.8, hcDAF-12 act 7.1, hgDAF-12 ag 12.6 (no result: DAX1 inh-2, AHR act) | DAX1 conf 8.5 | SF1 AF2mut Luc 5.5
CCN(C[C@H]1N[C@@](C)(C(=O)OC)[C@H]2C(=O)N(Cc3ccccc3)C(=O)[C@@H]12)C(=O)COC	DAX1 inh-1 5.9 | DAX1 conf inactive | SF1 AF2mut Luc inactive
COc1ccc(SCCN2CCN(C)CCC2=O)cc1	none (no result: AHR act)
CCOc1ccc(C(=O)COC(=O)c2nc3nccc(C)n3n2)cc1	DAX1 inh-1 4.9 | DAX1 conf inactive | SF1 AF2mut Luc inactive
CCN(CCCNC(=O)CN1C(=O)COc2ccccc21)c1ccccc1	none
O=C(NC1CCCCC1)C(c1ccc(-c2ccccc2)cc1)n1c(=O)c(-c2ccco2)nc2ccccc21 (centres undefined)	DAX1 inh-1 4.8 (no result: DAX1 inh-2, AHR act) | DAX1 conf inactive | SF1 AF2mut Luc inactive
O=C(CN1CCN(c2ccccc2)CC1)Nc1ccccc1C(=O)NCCc1ccccc1	DAX1 inh-1 4.7, hcDAF-12 act 5.8 (no result: AHR act) | DAX1 conf 6.7 | SF1 AF2mut Luc 4.8
COc1ccc(/C=C/c2cc(O)cc(O[C@@H]3O[C@H](CO)[C@@H](O)[C@H](O)[C@H]3O)c2)cc1O	DAX1 inh-1 5.2 (no result: DAX1 inh-2, AHR act) | DAX1 conf 13.2 | SF1 AF2mut Luc 7.4
COc1cc(OC)cc(C(=O)NCc2cccnc2)c1	none
O=C1N/C(=N/O)S/C1=C/c1cccnc1	none
COc1cccc(N2CCN(C(=O)c3ccc(CS(=O)c4ccccc4Cl)o3)CC2)c1 (centres undefined)	DAX1 inh-1 11 | DAX1 conf 14 | SF1 AF2mut Luc inactive
O=C(COC(=O)c1ccc(O)cc1)Nc1cccc(S(=O)(=O)NC2=NCCC2)c1	none
O=C(c1ccc2c(Cl)c3c(nc2c1)CCCC3)N1CCC(N2CCCCC2)CC1	DAX1 inh-1 9.0 | DAX1 conf 7.0 | SF1 AF2mut Luc 6.1
OC1(c2ccc(OC(F)F)cc2)CSC(=Nc2cccnc2)N1Cc1ccco1 (centres undefined)	none (no result: AHR act)
Clc1ccc2nc(-c3cccc(Br)c3)c(Cc3ccccc3)n2c1	none (no result: DAX1 inh-2, AHR act)
O=S(=O)(Nc1ccc(-c2nc3cccnc3s2)cc1)c1cc(F)ccc1F	none
CC(OC(=O)c1ccc(Br)o1)C(=O)Nc1ccc2c(c1)OCCO2 (centres undefined)	none
CC(C)c1ccc2nc(N)sc2c1	DAX1 inh-1 5.9, hcDAF-12 act 5.8, hgDAF-12 ag 10.9 | DAX1 conf 11.0 | SF1 AF2mut Luc 6.6
Cc1cc(OC(C)C(=O)Nc2cccnc2)ccc1Cl (centres undefined)	none
O=[N+]([O-])c1cccnc1N1CCCCC1	none
CCOC(=O)c1ccc(NC(=O)N2CCCCCC2)cc1	DAX1 inh-1 5.0 | DAX1 conf 14 | SF1 AF2mut Luc 8.0
O=C(Nc1nccs1)c1csc([C@H]2C[C@H](O)[C@@H](CO)O2)n1	DAX1 inh-1 4.9 (no result: DAX1 inh-2, AHR act) | DAX1 conf 5.9 | SF1 AF2mut Luc 3.0
Cc1cccc(C)c1NC(=O)C(NC(=O)c1ccccn1)c1ccc([N+](=O)[O-])cc1 (centres undefined)	none
Clc1cccc(-c2cc3nc4c(c(NCc5ccco5)n3n2)CCCC4)c1	DAX1 inh-1 4.5 | DAX1 conf 12 | SF1 AF2mut Luc 4.8
O=C(O)CCC(=O)NCc1cn(-c2ccccc2)nc1-c1cccc(Br)c1	none
CC(C)C[C@@H](CN1CCCC1CN1C(=S)NC[C@@H]1Cc1ccc(O)cc1)N1C[C@H](Cc2ccc(O)cc2)N(CC2CCCCCC2)C1=S (some centres undefined)	DAX1 inh-1 6.3 (no result: AHR act) | DAX1 conf inactive | SF1 AF2mut Luc inactive
